{"source": "PubChem BioAssay AID1159580", "about": "(chemical genetic matrix, 2015)", "test": "chemical genetic growth profiling, strain panel (AID 1159580);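 also: tested at 20 µM; growth read once vehicle control cultures reached saturation at 30 °C; 1 = growth at the plate median or of vehicle wells; lower values mean less growth of the strain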", "conditions": "S. cerevisiae deletion strains, growth OD", "note": "Out of some 5,500 compounds screened, about 2,000 (36%) were called active. Another 18% or so got no clear call; they are omitted. This is one part of the list. Unmarked numbers belong to inactive results. Rule as the data show it: active = normalized growth mostly below about 0.91 (no sharp cut-off); inconclusive = no clear call, values can overlap the other calls; inactive = mostly above about 0.92."}
{"smiles": "C=C1C(=O)O[C@@H]2[C@H]3O[C@]3(C)CCC=C(C)CC[C@@H]12", "values": [{"measurement": "normalized growth", "setting": "locus YAL040C, strain CLN3, hits give low values", "result": 0.966}, {"measurement": "normalized growth", "setting": "locus YCL061C, strain MRC1 (second series), hits give low values", "result": 0.96}, {"measurement": "normalized growth", "setting": "locus YDR363W, strain ESC2, hits give low values", "result": 0.969}, {"measurement": "normalized growth", "setting": "locus YER002W, strain NOP16, hits give low values", "result": 0.981}, {"measurement": "normalized growth", "setting": "locus YGR229C, strain SMI1, hits give low values", "result": "0.822 (active)"}, {"measurement": "normalized growth", "setting": "locus YJR075W, strain HOC1, hits give low values", "result": "0.906 (active)"}, {"measurement": "normalized growth", "setting": "locus YMR307W, strain GAS1, hits give low values", "result": "0.766 (active)"}, {"measurement": "normalized growth", "setting": "locus YNL175C, strain NOP13, hits give low values", "result": 0.956}, {"measurement": "normalized growth", "setting": "locus YNL197C, strain WHI3, hits give low values", "result": 0.95}, {"measurement": "normalized growth", "setting": "locus YNL224C, strain SQS1, hits give low values", "result": 0.967}, {"measurement": "normalized growth", "setting": "locus YNL322C, strain KRE1, hits give low values", "result": 0.945}, {"measurement": "normalized growth", "setting": "locus YOR083W, strain WHI5 (second series), hits give low values", "result": 0.972}, {"measurement": "normalized growth", "setting": "locus YPL055C, strain LGE1, hits give low values", "result": 0.945}]}
